The text below walks through data of PubChem BioAssay (NCI).

Values joined by “and” are separate entries in the source; they are usually repeats but may differ in a detail not shown here. Equal values may be shown once. About 83,000 compounds went through this panel and 20% of them were active in at least one assay; those are over-represented in the sample as a whole.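 A percent growth of 40 corresponds to 60% growth inhibition; 0 means no net growth; -100 means all cells died. Active threshold: below 10.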 Active and inactive are the calls of the source.

Among the test systems are HCT-15 colon; HT29 colon; SNB-75 CNS; SNB-19 CNS; U251 CNS; PC-3 prostate; SK-MEL-5 melanoma; LOX IMVI melanoma; SK-MEL-28 melanoma; SK-MEL-2 melanoma; EKVX NSCLC; SN12C renal; UO-31 renal; TK-10 renal; ACHN renal; CAKI-1 renal; A498 renal; CCRF-CEM leukemia; MOLT-4 leukemia; UACC-62 melanoma.
Test in all cases: NCI-60 one-dose screen, 48 h (100 = growth as untreated, 0 = no growth, -100 = all killed)
What all share (details): 10 µM unless noted

On to `COc1ccccc1C(C)=O`, for which the growth in the experiment with HCT-15 colon was 108% (inactive) and 95.7% (inactive); in the experiment with HT29 colon, 114% (inactive) and 102% (inactive); in the experiment with SNB-75 CNS it was 105% (inactive) and 85.1% (inactive); with SNB-19 CNS, 116% (inactive) and 109% (inactive); in the experiment with U251 CNS, 107% (inactive) and 106% (inactive); in the experiment with PC-3 prostate it was 89.7% (inactive) and 96.9% (inactive). Moreover, the growth is 105% (inactive) and 110% (inactive) in the experiment with SK-MEL-5 melanoma; 103% (inactive) and 60.6% (inactive) in the experiment on LOX IMVI melanoma; 121% (inactive) and 106% (inactive) with SK-MEL-28 melanoma; 109% (inactive) in the experiment with SK-MEL-2 melanoma; 98% (inactive) in the experiment on EKVX NSCLC; 118% (inactive) and 108% (inactive) in the experiment on SN12C renal. In addition, the growth with UO-31 renal is 89.4% (inactive) and 96.5% (inactive); in the experiment on TK-10 renal, 118% (inactive) and 99.4% (inactive); in the experiment with ACHN renal, 105% (inactive) and 102% (inactive); with CAKI-1 renal, 99.5% (inactive) and 112% (inactive); with A498 renal, 92% (inactive) and 108% (inactive); in the experiment with CCRF-CEM leukemia, 102% (inactive). The growth in the experiment with MOLT-4 leukemia was 95.4% (inactive) and 99.1% (inactive).

Consider `Clc1nc(Oc2ccccc2)nc(-c2cn(-c3ccccc3)c3ccccc23)n1`, for which the growth is 38.5% (inactive) in the experiment on HCT-15 colon; 40.6% (inactive) in the experiment on HT29 colon; 105% (inactive) in the experiment with SNB-75 CNS; 47.2% (inactive) in the experiment on U251 CNS; 41.3% (inactive) in the experiment on PC-3 prostate; 102% (inactive) with SK-MEL-5 melanoma. The growth in the experiment on UACC-62 melanoma is 80.7% (inactive); in the experiment with LOX IMVI melanoma, 10.7% (inactive); in the experiment with SK-MEL-28 melanoma, -18.3% (active); in the experiment with SK-MEL-2 melanoma, -49.5% (active); in the experiment on EKVX NSCLC, 81.3% (inactive); with SN12C renal, 85.9% (inactive). Moreover, the growth with UO-31 renal was 17% (inactive); in the experiment on TK-10 renal it was 114% (inactive); in the experiment with ACHN renal, 68.7% (inactive); in the experiment with CAKI-1 renal, 13.4% (inactive); with A498 renal it was 128% (inactive); in the experiment on CCRF-CEM leukemia, 27.2% (inactive). Further, the growth with MOLT-4 leukemia was 47% (inactive).

`O[C@H](c1cc(C(F)(F)F)nc2c(C(F)(F)F)cccc12)[C@@H]1CCCCN1`: the growth in the experiment on HCT-15 colon was 70.8% (inactive) and 82.5% (inactive); with HT29 colon, 47.5% (inactive); in the experiment on SNB-75 CNS it was 29.7% (inactive) and 46.3% (inactive); in the experiment on U251 CNS, 42.6% (inactive) and 45.9% (inactive); with PC-3 prostate, 42.7% (inactive) and 45% (inactive); in the experiment with SK-MEL-5 melanoma, 84.9% (inactive) and 74.2% (inactive). In addition, the growth with UACC-62 melanoma is 70.5% (inactive) and 67.8% (inactive); in the experiment on LOX IMVI melanoma, 11.6% (inactive) and 7.96% (active); in the experiment with SK-MEL-28 melanoma, 94.4% (inactive) and 88.8% (inactive); with SK-MEL-2 melanoma, 73.6% (inactive) and 52.5% (inactive); with EKVX NSCLC, 65.5% (inactive) and 82.8% (inactive); in the experiment with SN12C renal, 65.9% (inactive) and 55.1% (inactive). Also, the growth was 50.5% (inactive) and 31.7% (inactive) with UO-31 renal; 56.9% (inactive) and 63.8% (inactive) with TK-10 renal; 40.1% (inactive) and 45.8% (inactive) in the experiment with ACHN renal; 72.7% (inactive) and 50.9% (inactive) in the experiment with CAKI-1 renal; 67% (inactive) and 52% (inactive) with A498 renal; 76.5% (inactive) and 71.6% (inactive) in the experiment on CCRF-CEM leukemia. The growth with MOLT-4 leukemia is 32.7% (inactive).

With `CC(C)(O)Cn1cc(-c2ccc3nc(OC4CC4)ccc3c2)c2c(N)ncnc21`, the growth in the experiment on HCT-15 colon was 95.3% (inactive) and 73.8% (inactive); in the experiment with HT29 colon, 74% (inactive) and 44.6% (inactive); in the experiment with SNB-75 CNS, 40.2% (inactive) and 37.9% (inactive); in the experiment with U251 CNS, 82.1% (inactive) and 50.5% (inactive); in the experiment with PC-3 prostate it was 56.8% (inactive) and 48.2% (inactive); with SK-MEL-5 melanoma, 84.3% (inactive) and 37.8% (inactive). Further, the growth in the experiment with UACC-62 melanoma is 48.4% (inactive); in the experiment on LOX IMVI melanoma it was 72.8% (inactive) and 30.4% (inactive); in the experiment with SK-MEL-28 melanoma, 101% (inactive) and 71.5% (inactive); with SK-MEL-2 melanoma, 87.8% (inactive); with EKVX NSCLC it was 85.8% (inactive) and 49.3% (inactive); with SN12C renal, 87.9% (inactive) and 38.6% (inactive). For the same compound, the growth in the experiment with UO-31 renal is 63.7% (inactive) and 19.2% (inactive); with TK-10 renal, 74.2% (inactive) and 55.3% (inactive); in the experiment with ACHN renal, 86.2% (inactive) and 43.1% (inactive); in the experiment with CAKI-1 renal, 80.9% (inactive) and 70.1% (inactive); in the experiment on A498 renal it was 64.9% (inactive) and 21% (inactive); in the experiment with CCRF-CEM leukemia, 67.2% (inactive) and 38% (inactive). Further, the growth with MOLT-4 leukemia was 56.6% (inactive) and 17.4% (inactive).
